Consider 14 molecules from PubChem BioAssay (NCI).

Holding throughout (test): NCI-60 one-dose screen, 48 h (100 = growth as untreated, 0 = no growth, -100 = all killed)
One test has as its system T-47D breast. Conditions: 10 µM unless noted.
For the next test, the system named is BT-549 breast. As to conditions: 10 µM unless noted.
For another test, the system named is MDA-MB-435 melanoma. Conditions: 10 µM unless noted.
In the next test the test system is SW-620 colon. Conditions: 10 µM unless noted.
The subject of another test is MCF7 breast. As to conditions: 10 µM unless noted.
Another test deals with HCT-116 colon. As to conditions: 10 µM unless noted.
The subject of another test is HCC-2998 colon. As to conditions: 10 µM.
A further test has as its system KM12 colon. Conditions: 10 µM unless noted.

This is part of a sample that, as a whole, favours compounds with a hit. Of some 83,000 tested, about 20% had one in any assay.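 The test compound was applied at a single concentration to cells in 96-well plates for 48 hours, and percent growth was recorded.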 A number with no mark means an inactive call. The source made the active and inactive calls. The calls were made as follows: active = growth percent below 10; inactive = the rest.

`O=C(/C=C/c1ccc2c(c1)OCO2)c1c(O)c2ccccc2oc1=O`: the growth with T-47D breast is 89%; in the test on BT-549 breast it was 95.8%; with MDA-MB-435 melanoma, 104%; in the test on SW-620 colon, 128%; in the test on MCF7 breast, 88.9%; in the test on HCT-116 colon it was 86.9%. Moreover, the growth in the test with HCC-2998 colon is 112%; with KM12 colon, 93.6%.
Turning to `Cc1ccc(-n2nc(C(C)(C)C)cc2NC(=O)NCc2cc(F)ccc2Oc2ccc3c(cnn3CCO)c2)cc1`, the growth with T-47D breast is -3.04% (active); with BT-549 breast it was 21.3%; in the test on MDA-MB-435 melanoma, 7.09% (active); with SW-620 colon, 25.7%; in the test with MCF7 breast it was 7.9% (active); with HCT-116 colon, 6.75% (active). Moreover, the growth with HCC-2998 colon is 19.9%; with KM12 colon it was 8.7% (active).
As for `Cc1cc(NCC(=O)Nc2ccc(-c3nc4ccccc4s3)cc2)no1`, the growth with T-47D breast was 80.3%; in the test on BT-549 breast it was 94.7%; in the test on MDA-MB-435 melanoma it was 104%; in the test on SW-620 colon, 113%; with MCF7 breast it was 35.9%; in the test on HCT-116 colon it was 90.7%. Also, the growth in the test on HCC-2998 colon was 99.2%; with KM12 colon it was 102%.
Regarding `O=C(Cc1ccc(/C=C/C(=O)c2ncc[nH]2)cc1)Nc1ccc(S(F)(F)(F)(F)F)cc1`, the growth was 57.6% in the test on T-47D breast; 64.3% in the test on BT-549 breast; 56.1% in the test with MDA-MB-435 melanoma; 10.4% in the test on SW-620 colon; 12.4% with MCF7 breast; -73.6% (active) with HCT-116 colon. Further, the figures for the growth in the test on HCC-2998 colon and with KM12 colon were 78.9% and 8.06% (active), respectively.
On to `Cn1ncc(Cl)c1-c1cc(C(=O)N[C@H](CN)Cc2cccc(F)c2)sc1Cl`, for which the growth in the test on T-47D breast was -24.7% (active); in the test on BT-549 breast, -4.28% (active); in the test with MDA-MB-435 melanoma, 4.34% (active); in the test with SW-620 colon, 39.8%; with MCF7 breast, -11.7% (active); in the test with HCT-116 colon, 12.8%. For the same molecule, the values for the growth in the test on HCC-2998 colon and in the test with KM12 colon were -78.2% (active) and 1.36% (active), respectively.
In the case of `C[N+](C)(CCOC(c1ccccc1)c1ccccc1)CC(=O)OCc1ccccc1`, the growth in the test with T-47D breast was 120%; in the test on BT-549 breast, 94.8%; in the test with MDA-MB-435 melanoma, 97.9%; with SW-620 colon, 108%; with MCF7 breast, 97%; with HCT-116 colon, 105%. Moreover, the growth was 106% in the test on HCC-2998 colon and 99.9% in the test with KM12 colon.
Consider `COc1ccc(OC)c(NC2=C(SCCc3ccccc3)C(=O)c3ccccc3C2=O)c1`, for which the growth is 70.6% in the test with T-47D breast; 79.5% in the test with BT-549 breast; 94.7% in the test on MDA-MB-435 melanoma; 94% in the test on SW-620 colon; 69.7% in the test on MCF7 breast; 72.3% in the test on HCT-116 colon. Besides, the growth in the test with HCC-2998 colon is 102%; with KM12 colon it was 76.7%.
Regarding `COC(=O)[C@H](Cc1ccccc1)NC(=O)[C@@H](OC)[C@@H]1Cc2cc3cc(OC4CC(OC5CC(O)C(O)C(C)O5)C(O)C(C)O4)c(C)c(O)c3c(O)c2C(=O)[C@H]1OC1CC(OC2CC(OC3CC(C)(O)C(O)C(C)O3)C(O)C(C)O2)C(O)C(C)O1` (some centres not stated), the growth in the test with T-47D breast is 2.51% (active); in the test with BT-549 breast it was -62.4% (active); with MDA-MB-435 melanoma it was -69.4% (active); in the test on SW-620 colon, 6.79% (active); with MCF7 breast, 3.21% (active); in the test on HCT-116 colon, 1.85% (active). The values for the growth in the test with HCC-2998 colon and with KM12 colon were -45.2% (active) and -5.45% (active), respectively.
For `COc1cc2c3c(c1)nc(C)n3CCC2`, the growth in the test on T-47D breast is 95.8%; in the test with BT-549 breast, 94.2%; in the test with MDA-MB-435 melanoma, 100%; in the test on SW-620 colon it was 107%; in the test with MCF7 breast, 99.5%; in the test with HCT-116 colon, 92.8%. Further, the growth with HCC-2998 colon was 99.8%; in the test on KM12 colon, 108%.
For `COc1ccc(Nc2ncccc2NC(=O)c2cn(Cc3cccc(Oc4ccccc4)c3)nn2)cc1`, the growth in the test on T-47D breast is 79.1%; in the test on BT-549 breast it was 93.6%; with MDA-MB-435 melanoma, 77.8%; with SW-620 colon, 106%; in the test on MCF7 breast, 89.9%; in the test with HCT-116 colon, 92.4%. For the same molecule, the values for the growth with HCC-2998 colon and with KM12 colon were 115% and 84.8%, respectively.
As to `CC(C)Nc1cc(-c2c[nH]c(C(=O)N[C@H](CO)c3cccc(Cl)c3)c2)c(Cl)cn1`, the growth is 34.7% in the test with T-47D breast; 57.3% in the test on BT-549 breast; 21.7% in the test on MDA-MB-435 melanoma; 20.6% in the test on SW-620 colon; 27.9% in the test with MCF7 breast; 15.7% in the test on HCT-116 colon. The results for the growth with HCC-2998 colon and in the test with KM12 colon were -10.9% (active) and 18.7%, respectively.
Consider `Cc1[nH]n(C(N)=S)c(=O)c1N=Nc1ccc(S(=O)(=O)Nc2ccncn2)cc1`, for which the growth in the test on T-47D breast was 109%; in the test on BT-549 breast it was 143%; in the test on MDA-MB-435 melanoma, 136%; with SW-620 colon it was 102%; in the test on MCF7 breast it was 88.1%; with HCT-116 colon it was 112%. In addition, the growth in the test with HCC-2998 colon is 105%; in the test on KM12 colon, 99.5%.
`CC(C)[C@@H]1CC[C@@H]2[C@@H]1[C@H](OC(=O)/C=C/c1ccccc1)[C@]1(C(C)C)C[C@@H](OC(=O)CO)[C@@]2(C)O1`: the growth in the test with T-47D breast was 52.2%; in the test with BT-549 breast, 20.5%; in the test on MDA-MB-435 melanoma, 101%; with SW-620 colon, 99.4%; with MCF7 breast it was 71.7%; in the test on HCT-116 colon it was 65.2%. Also, the values for the growth in the test with HCC-2998 colon and in the test on KM12 colon were 79.9% and 82.6%, respectively.
On to `N#CCNC(=O)c1ccc(-c2ccnc(Nc3ccc(N4CCOCC4)cc3)n2)cc1`, for which the growth was 63.5% in the test with T-47D breast; 10.8% in the test on BT-549 breast; 42.5% in the test with MDA-MB-435 melanoma; 24% in the test on SW-620 colon; 15.6% in the test with MCF7 breast; -4.58% (active) in the test with HCT-116 colon. Further, the growth in the test with HCC-2998 colon was 30.8%; in the test with KM12 colon, 16.9%.
